Test results: PubChem BioAssay AID1947 (The Scripps Research Institute Molecular Screening Center, 2009)
Screen size: about 300,000 compounds; about 990 (0.33%) were called active. The full list was thinned out, with actives kept by preference. Unmarked numbers belong to inactive results.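 How the source made its calls: active means inhibition above the screen mean inhibition plus 3 SD, computed separately per campaign (cut at about 18% in these data); inactive means the rest.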

system: Fam108B (ABHD17B) serine hydrolase [Mus musculus]; assay: inhibition of Fam108B (ABHD17B) hydrolase – biochemical, fluorescence polarization, counter-screen for RBBP9 inhibitor project, primary screen (AID 1947); details: recombinant Fam108B, FP-Rh probe fluorescence polarization; at 9.51 µM; hits give high values;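 further: inhibitors lower polarization as less probe binds the enzyme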

For `CCn1cc(CN2CCCC(CNS(=O)(=O)Cc3ccccc3)C2)cn1` (configuration not stated), which inhibition is on record?
The inhibition was -2.99%.

`CCCCCCC(=O)Nc1nc(C)c(-c2csc(Nc3cccc(OC)c3)n2)s1` was tested. Which inhibition did it give?
Its inhibition is 12.5%.

Which inhibition does the source give for `Fc1cccc(Cl)c1CSc1ccc(-c2ccco2)nn1` here?
Its inhibition is -2.56%.

For `CCOC(=O)c1sc(=NC(=O)/C=C/c2cccs2)n(C)c1C`, which inhibition is on record?
The inhibition was -2.21%.

`Nc1ccc2nc3c(=O)[nH]c(=S)[nH]c3nc2c1` was tested. Which inhibition did it give?
Its inhibition is 29.3% (active).

Which inhibition does the source give for `COc1ccc(/C=C/C(=O)OCC(=O)Nc2cccc(Oc3ccccc3)c2)c(OC)c1` here?
The inhibition was 21.4% (active).

For `CC(C)Nc1ccc(-n2nc3ccccc3[n+]2[O-])cc1`, which inhibition is on record?
Its inhibition is 1.5%.

Which inhibition does the source give for `CCOc1cnc(-c2c(-c3ccccc3Cl)noc2C)o1` here?
Its inhibition is -3.64%.

`Cn1c(=O)c2c(ncn2CC(COCc2ccccc2Cl)OCc2ccccc2Cl)n(C)c1=O` (configuration not stated) was tested. Which inhibition did it give?
The inhibition was 2.8%.

Which inhibition does the source give for `CCCC(=O)Nc1ccc2c(c1)nc(CCNC(=O)c1ccco1)n2C` here?
The inhibition was 3.43%.

With `C=C1C2C[C@H](O)C(C)(C)[C@@]2(O)[C@H](O)C[C@]23C[C@@](C)(O)[C@H](CC[C@H]12)[C@H]3O` (some centres not stated) as the compound, how does the inhibition read?
Its inhibition is -4.05%.

How did the inhibition turn out when `COc1ccc(OC)c(/C=C/C(=O)OCC(=O)Nc2ccc3c(c2)OCCO3)c1` was run?
The inhibition was -4.2%.

Which inhibition does the source give for `O=C(CN(Cc1ccccc1)C(=O)CCC(=O)Nc1ccccn1)NCCc1ccccc1` here?
Its inhibition is 0.27%.

With `COc1ccc(NC(=O)CCCN2C(=O)C(c3ccccc3)Oc3cccnc32)cc1` (configuration not stated) as the compound, how does the inhibition read?
Its inhibition is -1.86%.

With `O=C(COc1ccccc1)Nc1nonc1NC(=O)COc1ccccc1` as the compound, how does the inhibition read?
The inhibition was -1.87%.

`CC(C)(C)NC(=O)NC(=O)COC(=O)Cc1ccc(Cl)cc1Cl` was tested. Which inhibition did it give?
The inhibition was -3.17%.

`Cc1nc([N+](=O)[O-])c(NCCCO)n1Cc1ccccc1` was tested. Which inhibition did it give?
The inhibition was 1.87%.

For `COCC(C)NC(=O)CSc1nc2nn(-c3ccccc3)c(=O)c-2c2n1CCCCC2` (configuration not stated), which inhibition is on record?
Its inhibition is 0.63%.

For `CC(C)(C)C(=O)Nc1c(Br)c(C2CC2)nn1-c1ccccc1`, which inhibition is on record?
Its inhibition is 1.83%.

`COc1cc(Cl)c(C)cc1NC(=O)CSc1nnc(-c2ccco2)n1CC(C)C` was tested. Which inhibition did it give?
The inhibition was 0.55%.

`COC(=O)c1sc(=S)n(-c2ccc(Cl)cc2)c1C` was tested. Which inhibition did it give?
The inhibition was 0.66%.

`Cc1ccc(CN(C)Cc2cc(=O)oc3cc(C)c(Cl)cc23)cc1` was tested. Which inhibition did it give?
The inhibition was 9.93%.

With `COCCN1CCn2c(nc3cc(NS(C)(=O)=O)ccc32)C1` as the compound, how does the inhibition read?
The inhibition was 2.47%.

`O=c1cc(O)nc(SCc2ccccc2Cl)[nH]1` was tested. Which inhibition did it give?
The inhibition was -1.05%.

For `CCC(C)N(C(=O)COC(=O)c1nc(Cl)ccc1Cl)C1CCS(=O)(=O)C1` (configuration not stated), which inhibition is on record?
The inhibition was 4.9%.

`CCOc1ccc(N2CC(C(=O)NCCN3C(=O)S/C(=C\c4cccnc4)C3=O)CC2=O)cc1` (configuration not stated) was tested. Which inhibition did it give?
The inhibition was 0.71%.

Which inhibition does the source give for `Cc1ccccc1NC(=O)CSC1=NCCN1` here?
Its inhibition is -0.3%.

For `CCOc1ccc2nc(/N=C/c3nc(-c4ccccc4)oc3O)sc2c1`, which inhibition is on record?
Its inhibition is 5.88%.

`O=c1[nH]c(SCc2ccccc2)nnc1-c1ccccc1` was tested. Which inhibition did it give?
Its inhibition is -0.14%.

How did the inhibition turn out when `COc1ccc(C)cc1S(=O)(=O)NCCc1ccccc1` was run?
The inhibition was 1.15%.

`CC(/C=N/NC(=O)c1cc(-c2ccc3ccccc3c2)n[nH]1)=C\c1ccco1` was tested. Which inhibition did it give?
Its inhibition is -15.2%.

`CN(C)C(=O)c1cccn(Cc2cccc(C(F)(F)F)c2)c1=O` was tested. Which inhibition did it give?
The inhibition was 0.5%.

With `Cn1cnnc1Sc1ccc(S(C)(=O)=O)cc1[N+](=O)[O-]` as the compound, how does the inhibition read?
Its inhibition is 0.49%.

How did the inhibition turn out when `Cc1nn(Cc2ccc(F)cc2)c(C)c1NC(=O)c1noc2c1CCc1ccccc1-2` was run?
The inhibition was -3.92%.

`C/C=C/C(=O)Nc1ccc(N2CCN(c3ccc(C(F)(F)F)cn3)CC2)nc1` was tested. Which inhibition did it give?
Its inhibition is 8.22%.

`O=C(N/N=C/c1sc(N2CCCCC2)nc1-c1cccs1)c1cccnc1` was tested. Which inhibition did it give?
The inhibition was 30.7% (active).

With `CC(=O)Nc1cccc(-c2csc(Nc3cccc(C)n3)n2)c1` as the compound, how does the inhibition read?
Its inhibition is 5.89%.

Which inhibition does the source give for `CCc1ccccc1N1CN(Cc2ccco2)CNC1=S` here?
Its inhibition is -2.75%.

Which inhibition does the source give for `CCC(=O)Nc1cccc(C2=NOC3(C2)C[C@@H](C(N)=O)N(C(=O)c2cc([N+](=O)[O-])cc([N+](=O)[O-])c2C)C3)c1` (some centres not stated) here?
The inhibition was 3.54%.

For `CC1CC(C)CN(S(=O)(=O)c2cccc(C(=O)N3C(=O)c4cccc(N)c4C3=O)c2)C1` (configuration not stated), which inhibition is on record?
Its inhibition is -1.13%.

`CSc1c(SCc2ccccc2)cnn(Cc2ccccc2)c1=O` was tested. Which inhibition did it give?
Its inhibition is 52.1% (active).

With `O=C(NC1CC1)c1cccc(Br)c1` as the compound, how does the inhibition read?
Its inhibition is -0.72%.

How did the inhibition turn out when `N=C1C(=O)OCC1c1ccccc1NC(=O)CN1CCCCC1` (configuration not stated) was run?
The inhibition was -3.29%.

With `C/C(=C\c1ccco1)C1Nc2cccc3cccc(c23)N1` as the compound, how does the inhibition read?
The inhibition was 18.5% (active).

Which inhibition does the source give for `COc1ccc(OCC(O)CN(C)C(=O)C(C)Oc2ccccc2)cc1` (configuration not stated) here?
The inhibition was 3.54%.

How did the inhibition turn out when `COc1ccc(C(=O)Nc2c(N)nc(SCC(=O)Nc3ccc(C(C)=O)cc3)[nH]c2=O)cc1` was run?
The inhibition was 2.83%.

For `N#CCC(=O)N/N=C/c1cn(Cc2ccc3ccccc3c2)c2ccccc12`, which inhibition is on record?
The inhibition was -6.56%.

`COc1ccc(OCc2nnc3n2N=C(c2ccccc2)C(CC(=O)O)S3)cc1` (configuration not stated) was tested. Which inhibition did it give?
Its inhibition is -0.94%.

Which inhibition does the source give for `COc1ccc(N2CC(C(=O)NCCN3C(=O)S/C(=C\c4cccnc4)C3=O)CC2=O)c(OC)c1` (configuration not stated) here?
The inhibition was 65.4% (active).

Which inhibition does the source give for `O=C(COC(=O)/C=C/c1cn(-c2ccccc2)nc1-c1cccnc1)Nc1ccc(Cl)cc1Cl` here?
The inhibition was -13.2%.

Which inhibition does the source give for `COc1ccc2nc(NC(=O)NC3CCCCC3)sc2c1` here?
Its inhibition is 4.3%.

For `COc1cc(OC)cc(C(=O)NCCSCc2ccc(Cl)cc2)c1`, which inhibition is on record?
The inhibition was -2.49%.

For `COc1ccc(NS(=O)(=O)c2cc(NC(=O)CC(=O)c3ccc([N+](=O)[O-])cc3)ccc2C)cc1`, which inhibition is on record?
Its inhibition is 18.6% (active).

`O=Cc1c(NCCCN2CCCC2=O)c2ccccc2[nH]c1=O` was tested. Which inhibition did it give?
Its inhibition is 0.62%.

Which inhibition does the source give for `Cc1ccc(-n2ncc3c(=O)n(-c4ccc(C)c(C)c4)c(-c4ccco4)nc32)cc1` here?
Its inhibition is -5.3%.

With `Cc1cc(C)c(C2C3=C(Nc4c2c(C)nn4-c2ccccn2)c2ccccc2C3=O)c(C)c1` (configuration not stated) as the compound, how does the inhibition read?
Its inhibition is -5.56%.

With `O=[N+]([O-])c1cc(Cl)cc(/C=N/NC(=S)Nc2cc(S(=O)(=O)N3CCOCC3)ccc2Cl)c1O` as the compound, how does the inhibition read?
The inhibition was 49.6% (active).

Which inhibition does the source give for `COc1cccc(-c2nc(CS(=O)CC(=O)NCc3ccc(F)cc3)c(C)o2)c1` (configuration not stated) here?
Its inhibition is 1.48%.

Which inhibition does the source give for `O=C(NCc1ccccn1)c1ccc2nc(-c3ccco3)c(-c3ccco3)nc2c1` here?
Its inhibition is 39.1% (active).

`CC(C)(C)c1ccc(/C=C2\SC(=O)N=C2N)cc1` was tested. Which inhibition did it give?
The inhibition was -2.33%.

With `CCN(CC(=O)Nc1ccc2c(c1)OCO2)S(=O)(=O)c1ccccc1` as the compound, how does the inhibition read?
The inhibition was 3.09%.

How did the inhibition turn out when `Cc1ccc(C2Nc3cccc4cccc(c34)N2)cc1` was run?
Its inhibition is 10.3%.

Which inhibition does the source give for `c1ccc(C2=Nc3cccc4cccc(c34)N2)cc1` here?
The inhibition was 31.5% (active).

How did the inhibition turn out when `O=C(NNc1c2ccccc2nc2ccccc12)c1cc2ccccc2cc1O` was run?
The inhibition was 71.8% (active).

For `Cc1ccc(C2C3=C(Nc4[nH]n(-c5ccccc5)c(=O)c42)c2ccccc2C3=O)cc1` (configuration not stated), which inhibition is on record?
The inhibition was 34.1% (active).

How did the inhibition turn out when `CC1=NN(C(N)=S)C(=O)C1N=Nc1cc(Cl)ccc1Cl` (configuration not stated) was run?
Its inhibition is 1.09%.

With `Cc1[nH]n(C(N)=S)c(=O)c1N=Nc1ccc(Cl)cc1Cl` as the compound, how does the inhibition read?
Its inhibition is 20.8% (active).

For `O=C(NNC(=O)c1ccc(-c2ccccc2)cc1)Nc1ccccc1`, which inhibition is on record?
The inhibition was -2.01%.

With `C/C(=N\Nc1cccc(C(=O)O)c1)c1ccc2c(c1)Nc1ccccc1S2` as the compound, how does the inhibition read?
The inhibition was 20% (active).

`COc1ccccc1C1=Nc2cccc3cccc(c23)N1` was tested. Which inhibition did it give?
The inhibition was 6.45%.

`O=C(OCC1O[C@@H](OC(=O)c2cc(O)c(O)c(O)c2)[C@@H](OC(=O)c2cc(O)c(O)c(O)c2)[C@@H](OC(=O)c2cc(O)c(O)c(O)c2)[C@@H]1OC(=O)c1cc(O)c(O)c(O)c1)c1cc(O)c(O)c(O)c1` (some centres not stated) was tested. Which inhibition did it give?
The inhibition was 62.1% (active).

`CC(C)N1CCC(N2CCN(Cc3cccnc3)CC2CCO)CC1` (configuration not stated) was tested. Which inhibition did it give?
The inhibition was 1.03%.

`COC(=O)c1cc(-c2cccs2)nc2ccccc12` was tested. Which inhibition did it give?
Its inhibition is -5.99%.

For `CCc1ccc2ncc(C(=O)c3ccccc3)c(N3CCOCC3)c2c1`, which inhibition is on record?
The inhibition was 0.71%.

With `CSCCC1NC2(C(=O)Nc3ccc(Cl)cc32)[C@@H]2C(=O)N(C3CCCC3)C(=O)[C@H]12` (some centres not stated) as the compound, how does the inhibition read?
Its inhibition is -1.72%.

For `COc1c(F)c(F)c(-c2csc(N)n2)c(F)c1F`, which inhibition is on record?
Its inhibition is 2.83%.

With `O=C(O)COc1ccc(-c2nccc(-c3cccs3)n2)cc1` as the compound, how does the inhibition read?
Its inhibition is -4.89%.

For `COc1ccc(-c2nc(CS(=O)CC(=O)NCc3ccccc3)c(C)o2)cc1OC` (configuration not stated), which inhibition is on record?
The inhibition was 0.72%.

Which inhibition does the source give for `CC(/C=N/NC(=O)c1ccncc1)=C\c1ccco1` here?
The inhibition was -1.58%.

With `Cc1nc2ccccc2nc1N/N=C/c1ccc(O)cc1O` as the compound, how does the inhibition read?
Its inhibition is 5.03%.

With `CC(Cc1cccs1)N(Cc1ccc(Cl)cc1)C(=O)c1ccncc1` (configuration not stated) as the compound, how does the inhibition read?
Its inhibition is 0.27%.

`COC(=O)c1ccc(CNC(=O)c2ccc3oc(C(C)C)nc3c2)cc1` was tested. Which inhibition did it give?
Its inhibition is -1.84%.

Which inhibition does the source give for `COC(=O)CN1C(=O)[C@H]2[C@@H](/C=C/c3ccccc3)N3C(=O)CN(CC4CC4)C(=O)[C@@]3(Cc3ccccc3)[C@H]2C1=O` here?
Its inhibition is -4.39%.

With `CC(=O)Cn1cnc2c(cnn2-c2ccccc2)c1=O` as the compound, how does the inhibition read?
Its inhibition is 4.35%.

For `O=C(CNC(=O)c1ccccc1F)c1ccc(Br)cc1`, which inhibition is on record?
Its inhibition is 0.62%.

`CCC(=O)c1ccc(OCC(=O)OCC(=O)NC2CCCCCC2)cc1` was tested. Which inhibition did it give?
The inhibition was 2.33%.

`CC(N=Cc1nc(-c2ccccc2)oc1O)c1ccccc1` (configuration not stated) was tested. Which inhibition did it give?
Its inhibition is 4.55%.

`Cc1ccc(-c2ccnc3[nH]n(-c4ccccc4)c(=O)c23)cc1` was tested. Which inhibition did it give?
The inhibition was -1.58%.

How did the inhibition turn out when `COc1ccc(N2CCN(S(=O)(=O)c3cc4c5c(c3)C(C)C(=O)N5CCC4)CC2)cc1` (configuration not stated) was run?
The inhibition was 2.45%.

Which inhibition does the source give for `O=C(CSc1nnc(C2CC2)n1Cc1ccccc1)Nc1cccnc1Cl` here?
Its inhibition is 1.49%.

`O=C(NCCN1C(=O)S/C(=C\c2cccnc2)C1=O)c1cccc(OC(F)F)c1` was tested. Which inhibition did it give?
The inhibition was 2.13%.

Which inhibition does the source give for `c1ccc(CSc2nnc(-c3ccco3)c(-c3ccco3)n2)cc1` here?
The inhibition was 19.7% (active).
